About 2,000 (36%) of roughly 5,500 compounds were called active. Inconclusive results (about 18%) are left out. No stated cut-off is given here; in the data, active means normalized growth mostly below about 0.91 (no sharp cut-off); inconclusive means no clear call, values can overlap the other calls; inactive means mostly above about 0.92. This is one part of the list.
Assay: chemical genetic growth profiling, strain panel (AID 1159580);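 further: tested at 20 µM; growth read once vehicle control cultures reached saturation at 30 °C; 1 = growth at the plate median or of vehicle wells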
Conditions: growth OD

Measured: normalized growth

NC[C@H]1O[C@H](O[C@H]2C(O[C@@H]3O[C@H](CO)[C@@H](O)[C@H]3O)[C@@H](O)[C@H](N)C[C@@H]2N)[C@H](N)[C@@H](O)[C@@H]1O (some centres not stated)
inactive: S. cerevisiae deletion strains, locus YJR075W, strain HOC1, stronger effect = lower value 0.987 | S. cerevisiae deletion strains, locus YKL009W, strain mrt4, stronger effect = lower value 0.995 | S. cerevisiae deletion strains, locus YKL068W, stronger effect = lower value 0.99 | S. cerevisiae deletion strains, locus YKL085W, strain MDH1 (second series), stronger effect = lower value 1 | S. cerevisiae deletion strains, locus YKL085W, strain MDH1, stronger effect = lower value 1 | S. cerevisiae deletion strains, locus YKL160W, strain elf1, stronger effect = lower value 1.01 | S. cerevisiae deletion strains, locus YKL190W, strain CNB1, stronger effect = lower value 1.02 | S. cerevisiae deletion strains, locus YKR001C, strain vps1, stronger effect = lower value 0.976 | S. cerevisiae deletion strains, locus YKR026C, strain gcn3, stronger effect = lower value 0.982 | S. cerevisiae deletion strains, locus YKR091W, strain srl3, stronger effect = lower value 0.993 | S. cerevisiae deletion strains, locus YLL001W, strain dnm1, stronger effect = lower value 1 | S. cerevisiae deletion strains, locus YLL026W, stronger effect = lower value 0.984 | S. cerevisiae deletion strains, locus YLL041C, strain sdh2, stronger effect = lower value 0.995 | S. cerevisiae deletion strains, locus YLR027C, strain aat2, stronger effect = lower value 1 | S. cerevisiae deletion strains, locus YLR039C, strain RIC1, stronger effect = lower value 0.989 | S. cerevisiae deletion strains, locus YLR058C, strain SHM2, stronger effect = lower value 0.99 | S. cerevisiae deletion strains, locus YLR102C, strain apc9, stronger effect = lower value 0.999 | S. cerevisiae deletion strains, locus YLR113W, strain HOG1, stronger effect = lower value 1.03 | S. cerevisiae deletion strains, locus YLR221C, strain rsa3, stronger effect = lower value 1 | S. cerevisiae deletion strains, locus YLR258W, strain gsy2, stronger effect = lower value 0.995 | S. cerevisiae deletion strains, locus YLR262C, strain YPT6 (second series), stronger effect = lower value 1.01 | S. cerevisiae deletion strains, locus YLR262C, strain YPT6, stronger effect = lower value 0.997 | S. cerevisiae deletion strains, locus YLR268W, strain sec22, stronger effect = lower value 0.955 | S. cerevisiae deletion strains, locus YLR320W, strain mms22, stronger effect = lower value 0.991 | S. cerevisiae deletion strains, locus YLR330W, strain CHS5, stronger effect = lower value 0.997 | S. cerevisiae deletion strains, locus YLR342W, strain FKS1 (second series), stronger effect = lower value 1.03 | S. cerevisiae deletion strains, locus YLR342W, strain FKS1, stronger effect = lower value 1 | S. cerevisiae deletion strains, locus YLR357W, strain rsc2, stronger effect = lower value 0.967 | S. cerevisiae deletion strains, locus YLR370C, strain arc18, stronger effect = lower value 0.998 | S. cerevisiae deletion strains, locus YLR371W, strain rom2, stronger effect = lower value 0.987 | S. cerevisiae deletion strains, locus YLR384C, strain iki3, stronger effect = lower value 0.985 | S. cerevisiae deletion strains, locus YLR418C, strain cdc73, stronger effect = lower value 0.975 | S. cerevisiae deletion strains, locus YML016C, strain PPZ1, stronger effect = lower value 0.992 | S. cerevisiae deletion strains, locus YML032C, strain rad52, stronger effect = lower value 0.979 | S. cerevisiae deletion strains, locus YML120C, strain ndi1, stronger effect = lower value 1.01 | S. cerevisiae deletion strains, locus YML124C, strain tub3, stronger effect = lower value 0.993 | S. cerevisiae deletion strains, locus YMR058W, strain fet3, stronger effect = lower value 1 | S. cerevisiae deletion strains, locus YMR078C, strain ctf18, stronger effect = lower value 0.99 | S. cerevisiae deletion strains, locus YMR125W, strain sto1, stronger effect = lower value 0.963 | S. cerevisiae deletion strains, locus YMR129W, stronger effect = lower value 0.981 | S. cerevisiae deletion strains, locus YMR205C, strain PFK2, stronger effect = lower value 0.962 | S. cerevisiae deletion strains, locus YMR223W, strain ubp8, stronger effect = lower value 1.01 | S. cerevisiae deletion strains, locus YMR231W, strain pep5, stronger effect = lower value 1 | S. cerevisiae deletion strains, locus YMR263W, strain SAP30, stronger effect = lower value 0.995 | S. cerevisiae deletion strains, locus YMR307W, strain GAS1, stronger effect = lower value 0.997 | S. cerevisiae deletion strains, locus YNL067W, strain RPL9B, stronger effect = lower value 0.984 | S. cerevisiae deletion strains, locus YNL071W, strain lat1, stronger effect = lower value 1.01 | S. cerevisiae deletion strains, locus YNL128W, strain TEP1, stronger effect = lower value 0.994 | S. cerevisiae deletion strains, locus YNL153C, strain GIM3, stronger effect = lower value 0.993 | S. cerevisiae deletion strains, locus YNL183C, strain NPR1, stronger effect = lower value 0.974 | S. cerevisiae deletion strains, locus YNL209W, strain ssb2, stronger effect = lower value 1 | S. cerevisiae deletion strains, locus YNL233W, strain BNI4, stronger effect = lower value 0.981 | S. cerevisiae deletion strains, locus YNL248C, strain rpa49, stronger effect = lower value 1.01 | S. cerevisiae deletion strains, locus YNL250W, strain rad50, stronger effect = lower value 0.987 | S. cerevisiae deletion strains, locus YNL271C, strain bni1, stronger effect = lower value 0.99 | S. cerevisiae deletion strains, locus YNL298W, strain CLA4, stronger effect = lower value 0.981 | S. cerevisiae deletion strains, locus YNL307C, strain MCK1, stronger effect = lower value 0.989 | S. cerevisiae deletion strains, locus YNL322C, strain KRE1 (second series), stronger effect = lower value 0.987 | S. cerevisiae deletion strains, locus YNL322C, strain KRE1, stronger effect = lower value 1 | S. cerevisiae deletion strains, locus YNR049C, strain mso1, stronger effect = lower value 0.997 | S. cerevisiae deletion strains, locus YNR052C, strain pop2, stronger effect = lower value 0.992 | S. cerevisiae deletion strains, locus YOL006C, strain TOP1, stronger effect = lower value 0.988 | S. cerevisiae deletion strains, locus YOL012C, strain htz1 0.933 | S. cerevisiae deletion strains, locus YOL147C, strain pex11, stronger effect = lower value 0.989 | S. cerevisiae deletion strains, locus YOR001W, strain rrp6, stronger effect = lower value 1 | S. cerevisiae deletion strains, locus YOR061W, strain CKA2, stronger effect = lower value 0.997 | S. cerevisiae deletion strains, locus YOR069W, strain VPS5, stronger effect = lower value 0.988 | S. cerevisiae deletion strains, locus YOR070C, strain gyp1, stronger effect = lower value 1 | S. cerevisiae deletion strains, locus YOR080W, strain dia2, stronger effect = lower value 0.987 | S. cerevisiae deletion strains, locus YOR083W, strain WHI5, stronger effect = lower value 1.01 | S. cerevisiae deletion strains, locus YOR106W, strain vam3, stronger effect = lower value 1 | S. cerevisiae deletion strains, locus YOR136W, strain idh2, stronger effect = lower value 0.995 | S. cerevisiae deletion strains, locus YOR144C, strain elg1, stronger effect = lower value 0.985 | S. cerevisiae deletion strains, locus YOR184W, strain ser1, stronger effect = lower value 0.975 | S. cerevisiae deletion strains, locus YOR231W, strain MKK1, stronger effect = lower value 0.975 | S. cerevisiae deletion strains, locus YOR265W, strain rbl2, stronger effect = lower value 0.991 | S. cerevisiae deletion strains, locus YOR270C, strain vph1, stronger effect = lower value 1.01 | S. cerevisiae deletion strains, locus YOR290C, strain snf2, stronger effect = lower value 0.957 | S. cerevisiae deletion strains, locus YOR316C, strain cot1, stronger effect = lower value 0.994 | S. cerevisiae deletion strains, locus YPL051W, strain arl3, stronger effect = lower value 1.01 | S. cerevisiae deletion strains, locus YPL055C, strain LGE1, stronger effect = lower value 1.04 | S. cerevisiae deletion strains, locus YPL078C, strain atp4, stronger effect = lower value 1.01 | S. cerevisiae deletion strains, locus YPL106C, strain sse1, stronger effect = lower value 0.951 | S. cerevisiae deletion strains, locus YPL240C, strain hsp82, stronger effect = lower value 1.01 | S. cerevisiae deletion strains, locus YPL241C, strain CIN2, stronger effect = lower value 1 | S. cerevisiae deletion strains, locus YPL256C, strain CLN2, stronger effect = lower value 0.986 | S. cerevisiae deletion strains, locus YPR119W, strain clb2, stronger effect = lower value 1 | S. cerevisiae deletion strains, locus YPR141C, strain kar3, stronger effect = lower value 0.978 | S. cerevisiae deletion strains, locus YPR163C, strain tif3, stronger effect = lower value 0.989 | S. cerevisiae deletion strains, locus YPR167C, strain met16, stronger effect = lower value 0.991 | S. cerevisiae deletion strains, strain wtn01, stronger effect = lower value 0.956 | S. cerevisiae strains, strain wild type, stronger effect = lower value 1

Source: PubChem BioAssay AID1159580 (chemical genetic matrix, 2015)
